Holding throughout (assay): PBM; 200 nM protein, PBS
Details in all cases: dsDNA, one strand shown

For assay [1], the target named is SHOX (Homo sapiens, UniProt O15266 103-189).
In assay [2] the target is T1, SIX6 (Homo sapiens, UniProt O95475 114-200, L167I).
T1 sequence: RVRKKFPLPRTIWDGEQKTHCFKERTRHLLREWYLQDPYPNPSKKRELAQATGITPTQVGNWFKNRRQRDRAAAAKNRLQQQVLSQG

Assay [3] addresses T2, SIX6 (Homo sapiens, UniProt O95475 114-200, L143V).
T2 sequence: T1 sequence with L30V, I54L

Assay [4] deals with HOXA7 (Homo sapiens, UniProt P31268 116-202).
Chain of HOXA7 (Homo sapiens, UniProt P31268 116-202) (P31268 116-202): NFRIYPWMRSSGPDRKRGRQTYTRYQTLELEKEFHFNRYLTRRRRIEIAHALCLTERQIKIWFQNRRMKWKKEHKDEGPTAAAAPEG
Assay [5] has as its target T3, SIX6 (Homo sapiens, UniProt O95475 114-200, H141N).
T3 sequence: T1 sequence with H28N, I54L

Assay [6] deals with T4, SIX6 (Homo sapiens, UniProt O95475 114-200, T165P).
T4 sequence: T1 sequence with T52P, I54L

The target in assay [7] is T5, SIX6 (Homo sapiens, UniProt O95475 114-200, L167M).
T5 sequence: T1 sequence with I54M

The target of assay [8] is T6, SIX6 (Homo sapiens, UniProt O95475 114-200, L143M).
T6 sequence: T1 sequence with L30M, I54L

Assay [9] has as its target T7, SIX6 (Homo sapiens, UniProt O95475 114-200, L143I).
T7 sequence: T1 sequence with L30I, I54L

In assay [10] the target is T8, SIX6 (Homo sapiens, UniProt O95475 114-200, T165G).
T8 sequence: T1 sequence with T52G, I54L

In assay [11] the target is T9, SIX6 (Homo sapiens, UniProt O95475 114-200, T139Q).
T9 sequence: T1 sequence with T26Q, I54L

In assay [12] the target is ALX3 (Homo sapiens, UniProt O95076 139-225, N203Q).
Chain of ALX3 (Homo sapiens, UniProt O95076 139-225, N203Q) (O95076 139-225 N203Q): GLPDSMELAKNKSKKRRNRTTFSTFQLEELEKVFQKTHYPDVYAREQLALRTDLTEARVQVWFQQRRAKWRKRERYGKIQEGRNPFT
Assay [13] has as its target HOXD13 (Homo sapiens, UniProt P35453 263-343, T313R).
The target in assay [14] is T10, SIX6 (Homo sapiens, UniProt O95475 114-200, T165A).
T10 sequence: T1 sequence with T52A, I54L

Assay [15] addresses SHOX (Homo sapiens, UniProt O15266 103-189, R173C).
Assay [16] has as its target HOXD13 (Homo sapiens, UniProt P35453 263-343).
Assay [17] addresses T11, SIX6 (Homo sapiens, UniProt O95475 114-200, L167V).
T11 sequence: T1 sequence with I54V

The target of assay [18] is ALX3 (Homo sapiens, UniProt O95076 139-225).
Chain of ALX3 (Homo sapiens, UniProt O95076 139-225) (O95076 139-225): as the sequence (O95076 139-225 N203Q) above, with Q65N counted along it
The target in assay [19] is T12, SIX6 (Homo sapiens, UniProt O95475 114-200).
T12 sequence: T1 sequence with I54L

Assay [20] has as its target ALX3 (Homo sapiens, UniProt O95076 139-225, L168Q).
For assay [21], the target named is T13, SIX6 (Homo sapiens, UniProt O95475 114-200, T165I).
T13 sequence: T1 sequence with T52I, I54L

In assay [22] the target is HOXD13 (Homo sapiens, UniProt P35453 263-343, T313A).
Chain of HOXD13 (Homo sapiens, UniProt P35453 263-343, T313A) (P35453 263-343 T313A): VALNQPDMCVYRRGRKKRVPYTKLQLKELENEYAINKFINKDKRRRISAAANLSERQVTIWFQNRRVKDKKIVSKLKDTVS
Assay [23] concerns the target ALX3 (Homo sapiens, UniProt O95076 139-225, L168V).
Assay [24] concerns the target HOXA7 (Homo sapiens, UniProt P31268 116-202, W177C).
For assay [25], the target named is ALX3 (Homo sapiens, UniProt O95076 139-225, N203S).
Chain of ALX3 (Homo sapiens, UniProt O95076 139-225, N203S) (O95076 139-225 N203S): as the sequence (O95076 139-225 N203Q) above, with Q65S counted along it
The target of assay [26] is HOXC9 (Homo sapiens, UniProt P31274 178-260, K195R).
Chain of HOXC9 (Homo sapiens, UniProt P31274 178-260, K195R) (P31274 178-260 K195R): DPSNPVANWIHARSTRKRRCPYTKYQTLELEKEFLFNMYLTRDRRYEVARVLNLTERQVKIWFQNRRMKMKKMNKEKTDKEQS
For assay [27], the target named is HOXB6 (Homo sapiens, UniProt P17509 132-218, K202E).
Chain of HOXB6 (Homo sapiens, UniProt P17509 132-218, K202E) (P17509 132-218 K202E): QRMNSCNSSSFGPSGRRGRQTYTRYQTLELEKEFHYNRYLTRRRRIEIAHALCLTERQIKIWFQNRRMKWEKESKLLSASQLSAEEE
The target in assay [28] is HOXC9 (Homo sapiens, UniProt P31274 178-260).
Chain of HOXC9 (Homo sapiens, UniProt P31274 178-260) (P31274 178-260): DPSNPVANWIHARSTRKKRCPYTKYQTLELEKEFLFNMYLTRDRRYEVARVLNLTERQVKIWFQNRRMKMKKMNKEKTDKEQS
Assay [29] deals with MSX2 (Homo sapiens, UniProt P35548 130-214, R199I).
Chain of MSX2 (Homo sapiens, UniProt P35548 130-214, R199I) (P35548 130-214 R199I): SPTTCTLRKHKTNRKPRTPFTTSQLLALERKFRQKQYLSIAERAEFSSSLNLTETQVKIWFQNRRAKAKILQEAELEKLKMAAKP
Assay [30] concerns the target HOXC9 (Homo sapiens, UniProt P31274 178-260, R193K).
Assay [31] has as its target MSX2 (Homo sapiens, UniProt P35548 130-214).
Assay [32] concerns the target HOXC9 (Homo sapiens, UniProt P31274 178-260, R222W).
Assay [33] has as its target MSX2 (Homo sapiens, UniProt P35548 130-214, F161Y).
For assay [34], the target named is HOXB6 (Homo sapiens, UniProt P17509 132-218).
Chain of HOXB6 (Homo sapiens, UniProt P17509 132-218) (P17509 132-218): as the sequence (P17509 132-218 K202E) above, with E71K counted along it
The target in assay [35] is CRX (Homo sapiens, UniProt O43186 26-111).
Chain of CRX (Homo sapiens, UniProt O43186 26-111) (O43186 26-111): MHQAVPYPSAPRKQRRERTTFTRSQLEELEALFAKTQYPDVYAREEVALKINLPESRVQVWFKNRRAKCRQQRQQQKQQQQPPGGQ
For assay [36], the target named is CRX (Homo sapiens, UniProt O43186 26-111, E42D).
Chain of CRX (Homo sapiens, UniProt O43186 26-111, E42D) (O43186 26-111 E42D): as the sequence (O43186 26-111) above, with E17D counted along it
For assay [37], the target named is PITX2 (Homo sapiens, UniProt Q99697 72-157).
In assay [38] the target is CRX (Homo sapiens, UniProt O43186 26-111, R41L).
Chain of CRX (Homo sapiens, UniProt O43186 26-111, R41L) (O43186 26-111 R41L): as the sequence (O43186 26-111) above, with R16L counted along it
Assay [39] addresses HOXA4 (Homo sapiens, UniProt Q00056 201-287, W262R).
In assay [40] the target is HOXA4 (Homo sapiens, UniProt Q00056 201-287, R217L).
Chain of HOXA4 (Homo sapiens, UniProt Q00056 201-287, R217L) (Q00056 201-287 R217L): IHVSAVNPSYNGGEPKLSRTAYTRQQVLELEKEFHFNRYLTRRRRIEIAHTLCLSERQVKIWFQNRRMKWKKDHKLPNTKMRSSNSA
Assay [41] has as its target HOXA4 (Homo sapiens, UniProt Q00056 201-287).
Assay [42] addresses HOXA4 (Homo sapiens, UniProt Q00056 201-287, W262F).

Where a chain is given by its changes, count along the chain named.

Chain of SHOX (Homo sapiens, UniProt O15266 103-189, R173C) (O15266 103-189 R173C): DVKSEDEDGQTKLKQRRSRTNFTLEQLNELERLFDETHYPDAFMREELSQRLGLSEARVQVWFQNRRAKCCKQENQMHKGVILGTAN
Chain of SHOX (Homo sapiens, UniProt O15266 103-189) (O15266 103-189): as the sequence (O15266 103-189 R173C) above, with C71R counted along it
Chain of MSX2 (Homo sapiens, UniProt P35548 130-214) (P35548 130-214): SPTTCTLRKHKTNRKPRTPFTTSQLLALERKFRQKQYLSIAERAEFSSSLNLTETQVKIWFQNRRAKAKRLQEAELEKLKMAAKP
Chain of HOXA4 (Homo sapiens, UniProt Q00056 201-287) (Q00056 201-287): as the sequence (Q00056 201-287 R217L) above, with L17R counted along it
Chain of HOXC9 (Homo sapiens, UniProt P31274 178-260, R222W) (P31274 178-260 R222W): as the sequence (P31274 178-260) above, with R45W counted along it
Chain of HOXA7 (Homo sapiens, UniProt P31268 116-202, W177C) (P31268 116-202 W177C): as the sequence (P31268 116-202) above, with W62C counted along it
Chain of HOXC9 (Homo sapiens, UniProt P31274 178-260, R193K) (P31274 178-260 R193K): as the sequence (P31274 178-260) above, with R16K counted along it
Chain of HOXA4 (Homo sapiens, UniProt Q00056 201-287, W262F) (Q00056 201-287 W262F): as the sequence (Q00056 201-287 R217L) above, with L17R, W62F counted along it
Chain of ALX3 (Homo sapiens, UniProt O95076 139-225, L168V) (O95076 139-225 L168V): as the sequence (O95076 139-225 N203Q) above, with L30V, Q65N counted along it
Chain of HOXA4 (Homo sapiens, UniProt Q00056 201-287, W262R) (Q00056 201-287 W262R): as the sequence (Q00056 201-287 R217L) above, with L17R, W62R counted along it
Chain of HOXD13 (Homo sapiens, UniProt P35453 263-343, T313R) (P35453 263-343 T313R): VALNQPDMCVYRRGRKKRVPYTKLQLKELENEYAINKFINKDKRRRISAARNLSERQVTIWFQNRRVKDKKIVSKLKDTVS
Chain of ALX3 (Homo sapiens, UniProt O95076 139-225, L168Q) (O95076 139-225 L168Q): as the sequence (O95076 139-225 N203Q) above, with L30Q, Q65N counted along it
Chain of MSX2 (Homo sapiens, UniProt P35548 130-214, F161Y) (P35548 130-214 F161Y): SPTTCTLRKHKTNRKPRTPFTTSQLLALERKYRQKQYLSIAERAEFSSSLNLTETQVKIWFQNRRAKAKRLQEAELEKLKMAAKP
Chain of HOXD13 (Homo sapiens, UniProt P35453 263-343) (P35453 263-343): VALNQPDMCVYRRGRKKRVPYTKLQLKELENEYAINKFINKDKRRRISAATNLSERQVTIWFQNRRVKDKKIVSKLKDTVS

As for CCTCTCCG, the binding signal was 6.97 upbm affinity estimate (log intensity, higher = more binding, comparable within an allelic series) in [1]; 8.93 upbm affinity estimate (log intensity, higher = more binding, comparable within an allelic series) in assay [2]; 8.82 upbm affinity estimate (log intensity, higher = more binding, comparable within an allelic series) in assay [3]; 8.27 upbm affinity estimate (log intensity, higher = more binding, comparable within an allelic series) in [4]; 8.83 upbm affinity estimate (log intensity, higher = more binding, comparable within an allelic series) in assay [5]; 8.87 upbm affinity estimate (log intensity, higher = more binding, comparable within an allelic series) in assay [6]. In addition, the binding signal in assay [7] is 8.89 upbm affinity estimate (log intensity, higher = more binding, comparable within an allelic series); in [8], 8.93 upbm affinity estimate (log intensity, higher = more binding, comparable within an allelic series); in assay [9], 8.91 upbm affinity estimate (log intensity, higher = more binding, comparable within an allelic series); in [10], 8.85 upbm affinity estimate (log intensity, higher = more binding, comparable within an allelic series); in assay [11], 8.89 upbm affinity estimate (log intensity, higher = more binding, comparable within an allelic series); in assay [12], 7.63 upbm affinity estimate (log intensity, higher = more binding, comparable within an allelic series). The binding signal in [13] was 9.4 upbm affinity estimate (log intensity, higher = more binding, comparable within an allelic series); in assay [14], 8.98 upbm affinity estimate (log intensity, higher = more binding, comparable within an allelic series); in [15], 7.06 upbm affinity estimate (log intensity, higher = more binding, comparable within an allelic series); in [16] it was 9.42 upbm affinity estimate (log intensity, higher = more binding, comparable within an allelic series); in assay [17], 8.9 upbm affinity estimate (log intensity, higher = more binding, comparable within an allelic series); in assay [18], 7.51 upbm affinity estimate (log intensity, higher = more binding, comparable within an allelic series). For the same sequence, the binding signal in [19] was 8.77 upbm affinity estimate (log intensity, higher = more binding, comparable within an allelic series); in [20] it was 7.69 upbm affinity estimate (log intensity, higher = more binding, comparable within an allelic series); in assay [21] it was 8.86 upbm affinity estimate (log intensity, higher = more binding, comparable within an allelic series); in assay [22], 9.42 upbm affinity estimate (log intensity, higher = more binding, comparable within an allelic series); in assay [23], 7.6 upbm affinity estimate (log intensity, higher = more binding, comparable within an allelic series); in [24], 8.41 upbm affinity estimate (log intensity, higher = more binding, comparable within an allelic series). In addition, the binding signal in assay [25] was 7.61 upbm affinity estimate (log intensity, higher = more binding, comparable within an allelic series).

As for CCAGGGAC, the binding signal in assay [1] is 7.08 upbm affinity estimate (log intensity, higher = more binding, comparable within an allelic series); in assay [26], 9.47 upbm affinity estimate (log intensity, higher = more binding, comparable within an allelic series); in assay [27], 8.97 upbm affinity estimate (log intensity, higher = more binding, comparable within an allelic series); in assay [28], 9.52 upbm affinity estimate (log intensity, higher = more binding, comparable within an allelic series); in [29] it was 9.5 upbm affinity estimate (log intensity, higher = more binding, comparable within an allelic series); in assay [15] it was 7.17 upbm affinity estimate (log intensity, higher = more binding, comparable within an allelic series). Besides, the binding signal in assay [30] is 9.51 upbm affinity estimate (log intensity, higher = more binding, comparable within an allelic series); in assay [31], 9.58 upbm affinity estimate (log intensity, higher = more binding, comparable within an allelic series); in assay [32], 9.62 upbm affinity estimate (log intensity, higher = more binding, comparable within an allelic series); in assay [33], 9.57 upbm affinity estimate (log intensity, higher = more binding, comparable within an allelic series); in [34], 8.99 upbm affinity estimate (log intensity, higher = more binding, comparable within an allelic series).

Regarding GATTAATC, the binding signal in assay [1] was 10.2 upbm affinity estimate (log intensity, higher = more binding, comparable within an allelic series); in [35], 13.2 upbm affinity estimate (log intensity, higher = more binding, comparable within an allelic series); in [36], 13 upbm affinity estimate (log intensity, higher = more binding, comparable within an allelic series); in [37] it was 12.9 upbm affinity estimate (log intensity, higher = more binding, comparable within an allelic series); in assay [38], 12.9 upbm affinity estimate (log intensity, higher = more binding, comparable within an allelic series).

For CCCCGGGA, the binding signal in assay [1] was 7.25 upbm affinity estimate (log intensity, higher = more binding, comparable within an allelic series); in [39] it was 9.71 upbm affinity estimate (log intensity, higher = more binding, comparable within an allelic series); in assay [40], 9.86 upbm affinity estimate (log intensity, higher = more binding, comparable within an allelic series); in assay [15] it was 7.27 upbm affinity estimate (log intensity, higher = more binding, comparable within an allelic series); in [41], 9.8 upbm affinity estimate (log intensity, higher = more binding, comparable within an allelic series); in assay [42], 9.99 upbm affinity estimate (log intensity, higher = more binding, comparable within an allelic series).
